Only some compounds are listed: those with a hit (about 19% of all), similar ones and a draw of the others.
DT40 TDP1 no CPT: qHTS for Inhibitors of human tyrosyl-DNA phosphodiesterase 1 (TDP1): qHTS in cells in absence of CPT; Potency, µM (highest dose often 46.2 µM), without a hit: top-dose activity change, negative = growth inhibition, hits mostly inhibitors; 420,000 compounds, 15% hits; DT40 Tdp1-/- hTDP1 cells, no CPT, ATP luminescence, 48 h; AID 686978, 2013; further: potency means the concentration at half of the fitted maximal effect; nearly all actives have a fitted effect of over 55% in size
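A cellular qHTS used chicken DT40 cells lacking endogenous Tdp1 but carrying stably transfected human TDP1. Compounds were applied without camptothecin, and cell growth kinetics were judged by ATP-dependent luminescence after ≥48 hr.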
HT1080 IDH1KD tx: qHTS for induction of synthetic lethality in tumor cells producing 2HG: qHTS for the HT-1080-IDH1KD cell line. HT-1080 IDH1 knockdown viability, ATP luminescence, 48 h. Potency, µM (titrated, usually from 46.1 µM), inactives show at the highest dose activity, negative = toxicity, usual class: cytotoxic. 360,000 compounds, 2% hits. AID 686971, 2013;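 further: potency means the concentration at half of the fitted maximal effect; 0% = DMSO wells and -100% = cell-free medium wells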
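Viability of IDH1-knockdown HT-1080 fibrosarcoma cells was assessed by CellTiter-Glo after 48 h at 37 °C with titrated compound; concentration-effect curves were classified by fit quality and response size.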
HT1080NT lethal: qHTS for induction of synthetic lethality in tumor cells producing 2HG: qHTS for the HT-1080-NT fibrosarcoma cell line; HT-1080-NT fibrosarcoma viability, CellTiter-Glo ATP luminescence, 48 h; Potency, µM (titrated, usually from 46.1 µM), for the others: at the top dose activity, negative = less viability, actives largely listed as cytotoxic; 360,000 compounds, 1.6% hits;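 further: NT is the 2HG producing partner of a matched IDH1 knockdown line; potency means the concentration at half of the fitted maximal effect; 0% = DMSO-treated cells and -100% = media-only wells without cells; nearly all actives have a fitted effect of over 55% in size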
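Compounds were tested in concentration-response format on HT-1080-NT cells for 48 hours at 37 degrees C. Cell viability came from CellTiter-Glo luminescence; curves were classified by r2, response magnitude and activity.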
IL-1B inflam inh: qHTS for Inhibitors of Inflammasome Signaling: IL-1-beta AlphaLISA Primary Screen; activity change, % at 57.5 µM; 360,000 compounds, 4.7% hits; THP-1 LPS/ATP IL-1B secretion, AlphaLISA, 16 h; active compounds read low; in the data active means activity change below about -50%; inconclusive means mostly about -30% to -49%
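Secreted IL-1B measured by AlphaLISA bead assay after 16 h compound exposure of THP-1 cells; compounds (final up to 57.5 uM) added 1 h before LPS (250 ng/mL) and ATP (1.25 mM) stimulation; lower signal means less secretion.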
DT40 TDP1 CPT: qHTS for Inhibitors of human tyrosyl-DNA phosphodiesterase 1 (TDP1): qHTS in cells in presence of CPT. chicken DT40 Tdp1-/-;hTDP1 cells + 20 nM CPT, ATP luminescence, 48 h. Potency, µM (top dose mostly 46.2 µM), inactives show top-dose activity change, negative = growth inhibition, most hits filed as inhibitors. 420,000 compounds, 12% hits. AID 686979, 2013; further: potency means the concentration at half of the fitted maximal effect; nearly all actives have a fitted effect of over 55% in size
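Chicken DT40 Tdp1-/- cells stably complemented with human TDP1 were seeded at 400 cells/well in medium containing 20 nM camptothecin, exposed to pin-transferred compounds, and grown at 37 °C for at least 48 hr. Viability was read as ATP luminescence.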
* = called active by the depositor; ? = inconclusive; . = no result shown; [ ] = another dose, or the depositor's remark. Unless noted, the call rests on the fitted dose curve; in most records, active means well fitted curve in the direction sought with a large enough effect; inconclusive means small, poorly fitted or top-dose-only effect, or another doubt; inactive means no such curve, though single readings can be large; an effect the other way counts as inactive or inconclusive. Unless noted, on the % scale 0 is the no-effect control and ±100 the full control effect.

SMILES	DT40 TDP1 no CPT	HT1080 IDH1KD tx	HT1080NT lethal	IL-1B inflam inh	DT40 TDP1 CPT
CC(C)Nc1nc(-c2ccncc2)nc(-c2ccccc2)c1C#N	-9%	0%	-2%	15	-21%
C=C(C)Cn1c(N2CCCC2)nc2c1c(=O)n(C)c(=O)n2C	?	2%	-3%	8	?
CCOc1ccc2ccccc2c1/C=N/NC(=O)c1ccc(C)nc1	?	3%	3%	-2	4%
CCCCS/C(N)=N/N=C/c1cc(C)ccc1O	5.2µM*	?	?	-29	4.1µM*
O=C(CCS(=O)(=O)c1ccccc1)N(Cc1cccnc1)c1nc2c(Cl)cccc2s1	5.2µM*	.	.	.	5.2µM*
COc1cccc(/C=N/NC(=S)Nc2cccnc2)c1	4.6µM*	1%	-2%	-6	2.3µM*
O=S(=O)(c1ccc(NC(=S)NCc2ccco2)cc1)N1CCCC1	-20%	-3%	-1%	16	11%
CCCCOc1ccc(/C=N/Nc2cc(N3CCOCC3)nc(C)n2)cc1	21µM*	-3%	1%	14	18µM*
Cc1cccc(N2CCN(C(=O)c3ccc(CS(=O)c4cccc(Cl)c4)o3)CC2)c1C (centres undefined)	0.92µM*	.	.	.	0.82µM*
O=C(c1ccc(S(=O)(=O)Cc2ccccc2Cl)c([N+](=O)[O-])c1)N1CCOCC1	21µM*	-23%	?	-100*	21µM*
O=C(C1CCN(S(=O)(=O)N2CCC3(CC2)OCCO3)CC1)N1CCC(Cc2ccccc2)CC1	?	4%	0%	-64*	?
NC(=O)C1CCN(Cc2nc3cc(Cl)ccc3c(=O)[nH]2)CC1	-12%	18µM*	21µM*	23	-10%
CCOC(=O)c1ccc(NC(=O)Nc2nc3ccccc3s2)cc1	?	2%	-2%	-10	?
CCn1c(=O)c2cc(C(=O)N(CCN(C)C)Cc3ccccc3)sc2c2ccccc21	21µM*	.	.	.	-26%
COc1ccc(S(=O)(=O)Nc2ccc(S(=O)(=O)Nc3nc(C)cc(C)n3)cc2)cc1OC	8%	-2%[9.24 µM]	-1%	7	3%
CCOc1cc2c(C#N)c(N3CCNCC3)nc(N)c2c(N)n1	-15%	-15%	-13%	-2	-4%
CC(C(=O)Nc1ccc2c(c1)OCO2)N(C)CC(=O)Nc1ccc(Cl)cc1 (centres undefined)	-29%	-4%	-1%	-11	-17%
COc1cc(/C=C/C(O)=C/C(=O)/C=C/c2ccc(O)cc2)ccc1O	?	?	?	-97*	18µM*
CN1C(=O)[C@H]2[C@@H](c3ccc(C(F)(F)F)cc3)N[C@]3(CCCN(Cc4cccn4C)C3=O)[C@H]2C1=O	16µM*	0%	-4%	-19	23µM*
Nc1c(C(=O)Nc2ccc3c(c2)OCCO3)nnn1Cc1cccc(F)c1	?	?	?	-5	-22%
CCCS(=O)(=O)c1nc(S(=O)(=O)c2ccc(C)cc2)c(NCC(C)C)s1	21µM*	.	.	.	?
COc1cc(CN2CCCC(C(=O)Nc3ccccc3Oc3cccnc3)C2)ccc1F (centres undefined)	16µM*	7%	-22%	7	?
Cc1ccc(OCC(=O)Nc2ccccc2C(=O)OCc2cc(=O)n3nc(C4CC4)sc3n2)cc1	10µM*	.	.	.	7.3µM*
Cc1cccc(N2CCN(C(=O)c3cc4c(=O)n(C)c5ccccc5c4n3C)CC2)c1C	16µM*	3%	-8%	23	?
Cc1cc(C)cc(-n2ncc3c2CCCC3NC(=O)c2ccccc2)c1 (centres undefined)	?	-26%	-5%	-13	?
SMILES	DT40 TDP1 no CPT	HT1080 IDH1KD tx	HT1080NT lethal	IL-1B inflam inh	DT40 TDP1 CPT
Cc1ccc(C)c(N2CCN(CCCNC(=O)c3ccc4nc(N5CCC(C)CC5)sc4c3)CC2)c1	9.2µM*	.	.	.	15µM*
CCNS(=O)(=O)c1c(C)cc(N2CCCC2=O)cc1C	-20%	-17%	-10%	5	-11%
COc1cc(OC)c(N(C)C(=O)CSc2c3c(nc4ccc(Cl)cc24)CCCC3)cc1Cl	?	.	.	.	18µM*
Cc1ccc2[nH]c(=O)c(CN(CCCO)Cc3nnnn3Cc3ccccc3)cc2c1	11µM*	.	.	.	?
CCc1ccc(NC(=O)C2CCN(c3cc(C)nc4c(-c5ccc(Cl)cc5)c(C)nn34)CC2)cc1	-8%	.	.	.	-18%
O=C(Nc1ccc(Br)cc1)Nc1ccccc1F	15µM*	-17%	-2%	-66*	15µM*
C[C@H](O)C#Cc1cnc2c(c1)C(=O)N([C@H](C)CO)C[C@@H](C)[C@H](CN(C)C(=O)Nc1ccc(C(F)(F)F)cc1)O2	7.3µM*	12%	-3%	?	12µM*
CN(C)CCNC(=O)CN1C(=O)CSc2ccc(S(=O)(=O)N3CCCCC3)cc21	8%	11%	21%	-20	-4%
CCN(CCO)c1ccc(Nc2cc(-c3ccc(-c4ccccc4)cc3)ncn2)cc1	15µM*	?	?	-8	18µM*
Cc1cccc(C(=O)NCCCNC(=O)c2cccc(C)c2)c1	-10%	3%	-3%	60	10%

Source: PubChem BioAssay (National Center for Advancing Translational Sciences (NCATS))
